{"source": "paper PMC11006913", "assay_in_all_cases": "PBM; 200 nM protein, PBS", "conditions_in_all_cases": "dsDNA, one strand shown", "key": {"HESX1 [1]": {"target": "HESX1 (Homo sapiens, UniProt Q9UBX0 95-180, R165K)", "sequence (Q9UBX0 95-180 R165K)": "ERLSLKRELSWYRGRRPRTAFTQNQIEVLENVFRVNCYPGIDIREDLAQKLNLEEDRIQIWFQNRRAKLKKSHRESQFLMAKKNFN"}, "HESX1 [2]": {"target": "HESX1 (Homo sapiens, UniProt Q9UBX0 95-180)", "sequence (Q9UBX0 95-180)": "as the sequence (Q9UBX0 95-180 R165K) above, with K71R counted along it"}, "HESX1 [3]": {"target": "HESX1 (Homo sapiens, UniProt Q9UBX0 95-180, F115L)", "sequence (Q9UBX0 95-180 F115L)": "as the sequence (Q9UBX0 95-180 R165K) above, with F21L, K71R counted along it"}, "HOXB6 [4]": {"target": "HOXB6 (Homo sapiens, UniProt P17509 132-218, K202E)", "sequence (P17509 132-218 K202E)": "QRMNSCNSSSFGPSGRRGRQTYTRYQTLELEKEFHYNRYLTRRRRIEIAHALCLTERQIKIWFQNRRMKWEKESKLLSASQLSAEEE"}, "HOXA2 [5]": {"target": "HOXA2 (Homo sapiens, UniProt O43364 129-215, R185T)", "sequence (O43364 129-215 R185T)": "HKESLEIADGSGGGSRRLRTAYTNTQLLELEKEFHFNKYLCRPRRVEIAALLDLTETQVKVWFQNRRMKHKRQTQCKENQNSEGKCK"}, "ALX3 [6]": {"target": "ALX3 (Homo sapiens, UniProt O95076 139-225, N203Q)", "sequence (O95076 139-225 N203Q)": "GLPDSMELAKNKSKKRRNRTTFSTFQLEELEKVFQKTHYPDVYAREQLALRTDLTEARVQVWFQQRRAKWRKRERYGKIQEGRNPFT"}, "SHOX": {"target": "SHOX (Homo sapiens, UniProt O15266 103-189, R173C)", "sequence (O15266 103-189 R173C)": "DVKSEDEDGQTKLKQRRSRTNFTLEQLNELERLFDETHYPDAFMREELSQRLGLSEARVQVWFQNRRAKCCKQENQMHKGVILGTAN"}, "HOXA2 [7]": {"target": "HOXA2 (Homo sapiens, UniProt O43364 129-215, R185K)", "sequence (O43364 129-215 R185K)": "as the sequence (O43364 129-215 R185T) above, with T57K counted along it"}, "PROP1 [8]": {"target": "PROP1 (Homo sapiens, UniProt O75360 56-141)", "sequence (O75360 56-141)": "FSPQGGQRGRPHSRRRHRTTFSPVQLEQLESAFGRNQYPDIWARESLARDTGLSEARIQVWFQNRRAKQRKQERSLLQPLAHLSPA"}, "PROP1 [9]": {"target": "PROP1 (Homo sapiens, UniProt O75360 56-141, R99H)", "sequence (O75360 56-141 R99H)": "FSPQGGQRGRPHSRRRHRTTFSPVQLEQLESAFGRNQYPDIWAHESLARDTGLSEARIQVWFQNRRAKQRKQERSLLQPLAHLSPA"}, "ALX3 [10]": {"target": "ALX3 (Homo sapiens, UniProt O95076 139-225, L168Q)", "sequence (O95076 139-225 L168Q)": "as the sequence (O95076 139-225 N203Q) above, with L30Q, Q65N counted along it"}, "ALX3 [11]": {"target": "ALX3 (Homo sapiens, UniProt O95076 139-225, L168V)", "sequence (O95076 139-225 L168V)": "as the sequence (O95076 139-225 N203Q) above, with L30V, Q65N counted along it"}, "PROP1 [12]": {"target": "PROP1 (Homo sapiens, UniProt O75360 56-141, F88S)", "sequence (O75360 56-141 F88S)": "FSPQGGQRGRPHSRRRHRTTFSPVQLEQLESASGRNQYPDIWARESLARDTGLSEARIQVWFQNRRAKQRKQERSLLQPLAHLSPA"}, "HOXA2 [13]": {"target": "HOXA2 (Homo sapiens, UniProt O43364 129-215, Y150S)", "sequence (O43364 129-215 Y150S)": "as the sequence (O43364 129-215 R185T) above, with Y22S, T57R counted along it"}, "ALX3 [14]": {"target": "ALX3 (Homo sapiens, UniProt O95076 139-225, N203S)", "sequence (O95076 139-225 N203S)": "as the sequence (O95076 139-225 N203Q) above, with Q65S counted along it"}, "HOXA2 [15]": {"target": "HOXA2 (Homo sapiens, UniProt O43364 129-215)", "sequence (O43364 129-215)": "as the sequence (O43364 129-215 R185T) above, with T57R counted along it"}, "VAX1": {"target": "VAX1 (Homo sapiens, UniProt Q5SQQ9 86-172, K157R)", "sequence (Q5SQQ9 86-172 K157R)": "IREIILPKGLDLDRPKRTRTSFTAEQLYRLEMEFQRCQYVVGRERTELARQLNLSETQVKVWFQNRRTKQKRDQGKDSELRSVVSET"}, "HOXB6 [16]": {"target": "HOXB6 (Homo sapiens, UniProt P17509 132-218)", "sequence (P17509 132-218)": "as the sequence (P17509 132-218 K202E) above, with E71K counted along it"}, "HOXB9 [17]": {"target": "HOXB9 (Homo sapiens, UniProt P17482 171-250)", "sequence (P17482 171-250)": "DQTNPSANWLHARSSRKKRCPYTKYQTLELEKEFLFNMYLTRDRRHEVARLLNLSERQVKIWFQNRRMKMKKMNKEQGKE"}, "HOXB9 [18]": {"target": "HOXB9 (Homo sapiens, UniProt P17482 171-250, R186Q)", "sequence (P17482 171-250 R186Q)": "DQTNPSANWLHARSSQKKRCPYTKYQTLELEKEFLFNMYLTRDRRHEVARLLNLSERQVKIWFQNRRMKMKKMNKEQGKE"}}, "data": [{"sequence": "CCGCGTCG", "values": [{"measurement": "binding signal", "setting": "HESX1 [1]", "result": "6.63 upbm affinity estimate (log intensity, higher = more binding, comparable within an allelic series)"}, {"measurement": "binding signal", "setting": "HESX1 [2]", "result": "6.33 upbm affinity estimate (log intensity, higher = more binding, comparable within an allelic series)"}, {"measurement": "binding signal", "setting": "HESX1 [3]", "result": "6.48 upbm affinity estimate (log intensity, higher = more binding, comparable within an allelic series)"}]}, {"sequence": "CACTTAGA", "values": [{"measurement": "binding signal", "setting": "HESX1 [1]", "result": "7.73 upbm affinity estimate (log intensity, higher = more binding, comparable within an allelic series)"}, {"measurement": "binding signal", "setting": "HESX1 [2]", "result": "7.94 upbm affinity estimate (log intensity, higher = more binding, comparable within an allelic series)"}, {"measurement": "binding signal", "setting": "HESX1 [3]", "result": "6.78 upbm affinity estimate (log intensity, higher = more binding, comparable within an allelic series)"}]}, {"sequence": "CTAATTGC", "values": [{"measurement": "binding signal", "setting": "HESX1 [1]", "result": "12.3 upbm affinity estimate (log intensity, higher = more binding, comparable within an allelic series)"}, {"measurement": "binding signal", "setting": "HOXB6 [4]", "result": "9.81 upbm affinity estimate (log intensity, higher = more binding, comparable within an allelic series)"}, {"measurement": "binding signal", "setting": "HESX1 [2]", "result": "12.5 upbm affinity estimate (log intensity, higher = more binding, comparable within an allelic series)"}, {"measurement": "binding signal", "setting": "HOXA2 [5]", "result": "13.1 upbm affinity estimate (log intensity, higher = more binding, comparable within an allelic series)"}, {"measurement": "binding signal", "setting": "ALX3 [6]", "result": "8.22 upbm affinity estimate (log intensity, higher = more binding, comparable within an allelic series)"}, {"measurement": "binding signal", "setting": "SHOX", "result": "9.34 upbm affinity estimate (log intensity, higher = more binding, comparable within an allelic series)"}, {"measurement": "binding signal", "setting": "HOXA2 [7]", "result": "13.5 upbm affinity estimate (log intensity, higher = more binding, comparable within an allelic series)"}, {"measurement": "binding signal", "setting": "PROP1 [8]", "result": "11.2 upbm affinity estimate (log intensity, higher = more binding, comparable within an allelic series)"}, {"measurement": "binding signal", "setting": "PROP1 [9]", "result": "11.5 upbm affinity estimate (log intensity, higher = more binding, comparable within an allelic series)"}, {"measurement": "binding signal", "setting": "ALX3 [10]", "result": "10.3 upbm affinity estimate (log intensity, higher = more binding, comparable within an allelic series)"}, {"measurement": "binding signal", "setting": "ALX3 [11]", "result": "9.7 upbm affinity estimate (log intensity, higher = more binding, comparable within an allelic series)"}, {"measurement": "binding signal", "setting": "PROP1 [12]", "result": "7.41 upbm affinity estimate (log intensity, higher = more binding, comparable within an allelic series)"}, {"measurement": "binding signal", "setting": "HESX1 [3]", "result": "7.52 upbm affinity estimate (log intensity, higher = more binding, comparable within an allelic series)"}, {"measurement": "binding signal", "setting": "HOXA2 [13]", "result": "10.7 upbm affinity estimate (log intensity, higher = more binding, comparable within an allelic series)"}, {"measurement": "binding signal", "setting": "ALX3 [14]", "result": "8.29 upbm affinity estimate (log intensity, higher = more binding, comparable within an allelic series)"}, {"measurement": "binding signal", "setting": "HOXA2 [15]", "result": "12.6 upbm affinity estimate (log intensity, higher = more binding, comparable within an allelic series)"}, {"measurement": "binding signal", "setting": "VAX1", "result": "12.8 upbm affinity estimate (log intensity, higher = more binding, comparable within an allelic series)"}, {"measurement": "binding signal", "setting": "HOXB6 [16]", "result": "11.8 upbm affinity estimate (log intensity, higher = more binding, comparable within an allelic series)"}]}, {"sequence": "ACGGCTGG", "values": [{"measurement": "binding signal", "setting": "PROP1 [8]", "result": "6.59 upbm affinity estimate (log intensity, higher = more binding, comparable within an allelic series)"}, {"measurement": "binding signal", "setting": "PROP1 [9]", "result": "6.78 upbm affinity estimate (log intensity, higher = more binding, comparable within an allelic series)"}, {"measurement": "binding signal", "setting": "PROP1 [12]", "result": "6.67 upbm affinity estimate (log intensity, higher = more binding, comparable within an allelic series)"}]}, {"sequence": "ACCAGCTG", "values": [{"measurement": "binding signal", "setting": "SHOX", "result": "7.03 upbm affinity estimate (log intensity, higher = more binding, comparable within an allelic series)"}]}, {"sequence": "CCAGCCAG", "values": [{"measurement": "binding signal", "setting": "HOXB9 [17]", "result": "8.34 upbm affinity estimate (log intensity, higher = more binding, comparable within an allelic series)"}, {"measurement": "binding signal", "setting": "HOXB9 [18]", "result": "8.39 upbm affinity estimate (log intensity, higher = more binding, comparable within an allelic series)"}]}, {"sequence": "CACGGGCC", "values": [{"measurement": "binding signal", "setting": "HOXA2 [5]", "result": "6.97 upbm affinity estimate (log intensity, higher = more binding, comparable within an allelic series)"}, {"measurement": "binding signal", "setting": "ALX3 [6]", "result": "7.64 upbm affinity estimate (log intensity, higher = more binding, comparable within an allelic series)"}, {"measurement": "binding signal", "setting": "HOXA2 [7]", "result": "10.1 upbm affinity estimate (log intensity, higher = more binding, comparable within an allelic series)"}, {"measurement": "binding signal", "setting": "ALX3 [10]", "result": "7.64 upbm affinity estimate (log intensity, higher = more binding, comparable within an allelic series)"}, {"measurement": "binding signal", "setting": "ALX3 [11]", "result": "7.58 upbm affinity estimate (log intensity, higher = more binding, comparable within an allelic series)"}, {"measurement": "binding signal", "setting": "HOXA2 [13]", "result": "10.3 upbm affinity estimate (log intensity, higher = more binding, comparable within an allelic series)"}, {"measurement": "binding signal", "setting": "ALX3 [14]", "result": "7.68 upbm affinity estimate (log intensity, higher = more binding, comparable within an allelic series)"}, {"measurement": "binding signal", "setting": "HOXA2 [15]", "result": "6.84 upbm affinity estimate (log intensity, higher = more binding, comparable within an allelic series)"}]}, {"sequence": "CCGGTGGC", "values": [{"measurement": "binding signal", "setting": "VAX1", "result": "7.27 upbm affinity estimate (log intensity, higher = more binding, comparable within an allelic series)"}]}, {"sequence": "ATAATGGG", "values": [{"measurement": "binding signal", "setting": "HOXB6 [4]", "result": "9.9 upbm affinity estimate (log intensity, higher = more binding, comparable within an allelic series)"}, {"measurement": "binding signal", "setting": "HOXB6 [16]", "result": "11.8 upbm affinity estimate (log intensity, higher = more binding, comparable within an allelic series)"}]}, {"sequence": "CGTGCACG", "values": [{"measurement": "binding signal", "setting": "HOXB9 [17]", "result": "8.75 upbm affinity estimate (log intensity, higher = more binding, comparable within an allelic series)"}, {"measurement": "binding signal", "setting": "HOXB9 [18]", "result": "8.57 upbm affinity estimate (log intensity, higher = more binding, comparable within an allelic series)"}]}, {"sequence": "GCGACGCC", "values": [{"measurement": "binding signal", "setting": "HOXA2 [5]", "result": "7.22 upbm affinity estimate (log intensity, higher = more binding, comparable within an allelic series)"}, {"measurement": "binding signal", "setting": "HOXA2 [7]", "result": "10.4 upbm affinity estimate (log intensity, higher = more binding, comparable within an allelic series)"}, {"measurement": "binding signal", "setting": "HOXA2 [13]", "result": "10.6 upbm affinity estimate (log intensity, higher = more binding, comparable within an allelic series)"}, {"measurement": "binding signal", "setting": "HOXA2 [15]", "result": "7.31 upbm affinity estimate (log intensity, higher = more binding, comparable within an allelic series)"}, {"measurement": "binding signal", "setting": "VAX1", "result": "7.22 upbm affinity estimate (log intensity, higher = more binding, comparable within an allelic series)"}]}, {"sequence": "CATGCGCC", "values": [{"measurement": "binding signal", "setting": "HOXB9 [17]", "result": "8.56 upbm affinity estimate (log intensity, higher = more binding, comparable within an allelic series)"}, {"measurement": "binding signal", "setting": "HOXB9 [18]", "result": "8.56 upbm affinity estimate (log intensity, higher = more binding, comparable within an allelic series)"}]}, {"sequence": "CGGTCGGC", "values": [{"measurement": "binding signal", "setting": "ALX3 [6]", "result": "7.66 upbm affinity estimate (log intensity, higher = more binding, comparable within an allelic series)"}, {"measurement": "binding signal", "setting": "ALX3 [10]", "result": "7.79 upbm affinity estimate (log intensity, higher = more binding, comparable within an allelic series)"}, {"measurement": "binding signal", "setting": "ALX3 [11]", "result": "7.75 upbm affinity estimate (log intensity, higher = more binding, comparable within an allelic series)"}, {"measurement": "binding signal", "setting": "ALX3 [14]", "result": "7.69 upbm affinity estimate (log intensity, higher = more binding, comparable within an allelic series)"}]}, {"sequence": "GCTGGGCC", "values": [{"measurement": "binding signal", "setting": "ALX3 [6]", "result": "7.66 upbm affinity estimate (log intensity, higher = more binding, comparable within an allelic series)"}, {"measurement": "binding signal", "setting": "ALX3 [10]", "result": "7.58 upbm affinity estimate (log intensity, higher = more binding, comparable within an allelic series)"}, {"measurement": "binding signal", "setting": "ALX3 [11]", "result": "7.61 upbm affinity estimate (log intensity, higher = more binding, comparable within an allelic series)"}, {"measurement": "binding signal", "setting": "ALX3 [14]", "result": "7.64 upbm affinity estimate (log intensity, higher = more binding, comparable within an allelic series)"}]}]}
